Test results: PubChem BioAssay (Tox21)
Results filed as inconclusive are left out. A call without a number means that no potency is given here. Active and inactive are the calls of the source. Unless noted, calls follow the shape of the dose curve; as a rule, active = well fitted curve in the direction sought with a large enough effect in the repeat runs; inconclusive = weak or mixed curves; inactive = no such curve, though single readings can be large; an effect the other way counts as inactive or inconclusive.

Key:
[1] = qHTS assay for small molecule agonists of the p53 signaling pathway (AID 651631; calls by dose curve; also: nearly all actives have a fitted effect of over 15% in size; also: potency is read from the fitted curve at half-maximal effect)
In short: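 Read-out is beta-lactamase FRET fluorescence measured 2 h after substrate addition at room temperature, in HCT-116 cells with a p53 response element-driven reporter exposed to compounds for 16 h at 37 °C.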

[2] = qHTS assay for small molecules that induce genotoxicity in human embryonic kidney cells expressing luciferase-tagged ATAD5 (AID 651632); also: nearly all actives have a fitted effect of over 15% in size; also: potency is read from the fitted curve at half-maximal effect
In short: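 A rise in luciferase signal from ATAD5-tagged HEK293T cells marks genetic stress. Cells were exposed to compounds for 16 hr at 37C, 5% CO2, then luciferase was quantified after a 30 min room-temperature incubation with Amplite.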

[3] = qHTS assay for small molecule agonists of the p53 signaling pathway - cell viability (AID 651633; calls by dose curve; also: nearly all actives have a fitted effect of over 30% in size; also: potency is read from the fitted curve at half-maximal effect)
In short: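 Viability counter-read: CellTiter-Glo luminescence (30 min, room temperature) in the same p53RE-bla plates. These plates had been exposed to compounds for 16 h at 37 C.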

[4] = qHTS assay for small molecules that induce genotoxicity in human embryonic kidney cells expressing luciferase-tagged ATAD5 - cell viability (AID 651634; calls by dose curve; also: nearly all actives have a fitted effect of over 25% in size; also: potency is read from the fitted curve at half-maximal effect)
In short: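 Cytotoxicity counter-readout: after 15.5 hr compound treatment at 37C, live-cell protease activity in ATAD5-luciferase HEK293T cells measured by CellTiter-Fluor fluorescence, 30 min development at 37C.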

[5] = qHTS assay for small molecule disruptors of the mitochondrial membrane potential - cell viability (AID 720634; calls by dose curve;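 also: human HepG2 liver cancer cells; nearly all actives have a fitted effect of over 20% in size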)
In short: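 Cytotoxicity was quantified from ATP content by CellTiter-Glo luminescence in the same wells as the MMP dye read-out. HepG2 (2,000 cells/well) were plated overnight and exposed to compounds for 1 hr at 37 C.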

[6] = qHTS assay for small molecule disruptors of the mitochondrial membrane potential (AID 720635); also: potency is read from the fitted curve at half-maximal effect
In short: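 Mitochondrial membrane potential tracked with Mito-MPS dye, red aggregates (ex 540/em 590 nm) against green monomers (ex 490/em 535 nm). Compound treatment 1 hr at 37C, dye 30 min in HepG2.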

[7] = qHTS assay to test for compound auto fluorescence at 590 nm (red) in HepG2 cells (AID 720674)
In short: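 Red autofluorescence (Ex/Em 540/590 nm, Rose Bengal sodium equivalents) was measured in HepG2 cells, 2,000 per well in MEM plus 10% FBS, plated overnight at 37 C. Readings were taken 1 hr after adding 23 nL compound or DMSO, at 37 C and 5% CO2.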

[8] = qHTS assay to test for compound auto fluorescence at 535 nm (green) in HepG2 cells (AID 720675)
[9] = qHTS assay to test for compound auto fluorescence at 460 nm (blue) in HEK293 cells (AID 720678)
In short: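 Intrinsic compound fluorescence is recorded in live HEK293 cultures after overnight incubation at 37C, 5% CO2, using excitation 405 nm and emission 460 nm. Values are referenced to triamterene.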

[10] = qHTS assay to test for compound auto fluorescence at 590 nm (red) in HEK293 cells (AID 720679)
In short: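 Red autofluorescence, HEK293 cells: 2,000 cells/well; attach 4-5 hr 37C; add 23 nL cpd or DMSO; incubate o/n 37C 5% CO2; read Ex540/Em590; Rose Bengal sodium reference.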

[11] = qHTS assay to test for compound auto fluorescence at 535 nm (green) in HEK293 cells (AID 720680)
[12] = qHTS assay to test for compound auto fluorescence at 460 nm (blue) in HEK293 cell free culture (AID 720681)
In short: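 Blue fluorescence (Ex 405/Em 460 nm, triamterene-equivalent) was read immediately after pin transfer of compound or DMSO into medium (DMEM, 10% FBS) without cells.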

[13] = qHTS assay to test for compound auto fluorescence at 535 nm (green) in HEK293 cell free culture (AID 720682)
In short: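 Fluorescein serves as the green reference fluorophore; each compound's intrinsic emission at 535 nm (excitation 485 nm) is reported as an equivalent amount of that dye, measured in serum-containing DMEM without cells.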

[14] = qHTS assay to test for compound auto fluorescence at 590 nm (red) in HEK293 cell free culture (AID 720683)
In short: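 Red-channel autofluorescence of compounds in culture medium (DMEM, 10% FBS), no cells, measured at 540/590 nm. Rose Bengal sodium is the reference fluorophore for equivalence.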

[15] = qHTS assay to test for compound auto fluorescence at 590 nm (red) in HepG2 cell free culture (AID 720684)
In short: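 Cell-free; medium MEM + 10% FBS; compound or DMSO added by pintool; read Ex 540/Em 590 nm; Rose Bengal sodium as red reference fluorophore.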

[16] = qHTS assay to test for compound auto fluorescence at 460 nm (blue) in HepG2 cell free culture (AID 720685)
In short: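 Cell-free plates of MEM plus 10% FBS received 23 nL compound or DMSO vehicle; blue-channel (405/460 nm) intensity scored against triamterene as reference fluorophore.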

[17] = qHTS assay to test for compound auto fluorescence at 535 nm (green) in HepG2 cell free culture (AID 720686)
[18] = qHTS assay to test for compound auto fluorescence at 460 nm (blue) in HepG2 cells (AID 720687)
In short: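 Blue-channel autofluorescence (Ex/Em 405/460 nm, triamterene-equivalent) was measured after 1 hr compound exposure at 37 C, 5% CO2. Cells were HepG2, plated overnight at 37 C in MEM plus 10% FBS.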

[19] = biological target: Glucocorticoid receptor (Homo sapiens) (UniProt P04150); test: qHTS assay to identify small molecule agonists of the glucocorticoid receptor (GR) signaling pathway (AID 720691; active = well fitted activation curve with a large enough effect in the signal ratio in the repeat runs, not every such curve was filed as active; the % refers to the signal ratio; also: potency is read from the fitted curve at half-maximal effect); settings: GR-bla HeLa, beta-lactamase reporter ratio, 18 h; activation: at 62.4 µM (top of the series)
In short: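 Agonist-mode qHTS in HeLa cells stably expressing a glucocorticoid-response-element beta-lactamase reporter. Fluorescence intensity read with FRET substrate (2 h, room temperature) after 18 h compound treatment at 37 C.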

[20] = biological target: Glucocorticoid receptor (Homo sapiens) (UniProt P04150); test: qHTS assay to identify small molecule antagonists of the glucocorticoid receptor (GR) signaling pathway (AID 720692; active = well fitted inhibition curve with a large enough effect in the signal ratio in the repeat runs, not every such curve was filed as active; the % refers to the signal ratio)
In short: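 Inhibition of dexamethasone-driven (5 nM final) beta-lactamase expression was measured in GRE-reporter HeLa cells over 18 h at 37C. Fluorescence was read after 2 h with the B/G FRET substrate at room temperature.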

Sequence of Glucocorticoid receptor (Homo sapiens) (P04150 whole entry, looked up): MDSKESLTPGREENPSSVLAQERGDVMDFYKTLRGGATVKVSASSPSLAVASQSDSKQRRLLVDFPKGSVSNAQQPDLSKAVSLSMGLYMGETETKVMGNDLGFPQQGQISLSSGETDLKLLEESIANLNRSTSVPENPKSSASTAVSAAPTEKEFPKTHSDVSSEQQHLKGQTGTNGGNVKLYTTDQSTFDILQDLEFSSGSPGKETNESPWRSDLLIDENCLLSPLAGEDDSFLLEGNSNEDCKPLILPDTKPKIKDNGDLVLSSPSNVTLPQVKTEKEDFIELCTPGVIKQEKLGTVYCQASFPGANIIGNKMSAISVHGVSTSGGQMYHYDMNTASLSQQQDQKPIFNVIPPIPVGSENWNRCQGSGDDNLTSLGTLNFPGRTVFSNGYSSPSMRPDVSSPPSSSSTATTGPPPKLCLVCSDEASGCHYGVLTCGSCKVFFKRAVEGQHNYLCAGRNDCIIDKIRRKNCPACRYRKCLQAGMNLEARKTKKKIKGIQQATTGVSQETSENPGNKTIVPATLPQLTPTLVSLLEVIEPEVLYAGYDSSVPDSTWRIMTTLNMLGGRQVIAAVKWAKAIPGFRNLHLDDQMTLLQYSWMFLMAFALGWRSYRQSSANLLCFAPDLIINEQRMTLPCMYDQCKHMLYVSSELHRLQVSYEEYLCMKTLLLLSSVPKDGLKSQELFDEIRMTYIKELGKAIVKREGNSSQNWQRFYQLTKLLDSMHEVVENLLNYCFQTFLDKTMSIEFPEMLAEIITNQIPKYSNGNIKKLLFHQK

ON=C1CCCC1
Potency [1]: inactive | Potency [2]: inactive | Potency [3]: inactive | Potency [4]: inactive | Potency [5]: inactive | Potency [6]: inactive | Potency [7]: inactive | Potency [8]: inactive | Potency [9]: inactive | Potency [10]: inactive | outcome [11]: inactive | Potency [12]: inactive | outcome [13]: inactive | Potency [14]: inactive | Potency [15]: inactive | Potency [16]: inactive | Potency [17]: inactive | Potency [18]: inactive

C=CC(=O)OCC(CO)(COCC(COC(=O)C=C)(COC(=O)C=C)COC(=O)C=C)COC(=O)C=C
Potency [1]: 67.8 µM (active) | Potency [2]: 2.4 µM (active) | Potency [3]: 2.7 µM (active) | Potency [4]: 7.6 µM (active) | Potency [7]: inactive | Potency [8]: inactive | Potency [9]: inactive | Potency [10]: inactive | outcome [11]: inactive | Potency [12]: inactive | outcome [13]: inactive | Potency [14]: inactive | Potency [15]: inactive | Potency [16]: inactive | Potency [17]: inactive | Potency [18]: inactive

N/C(=N\N=C\c1ccc(Cl)cc1)N/N=C/c1ccc(Cl)cc1
Potency [1]: 26.6 µM (active) | Potency [2]: inactive | Potency [3]: 26.6 µM (active) | Potency [4]: inactive | Potency [5]: inactive | Potency [7]: inactive | Potency [8]: inactive | Potency [9]: inactive | Potency [10]: inactive | outcome [11]: inactive | Potency [12]: inactive | outcome [13]: inactive | Potency [14]: inactive | Potency [15]: inactive | Potency [16]: inactive | Potency [18]: inactive | Potency [19]: inactive | Potency [20]: inactive

O=C(Nc1ccc(Oc2ccc(Cl)cc2)c(Cl)c1)c1cc(I)cc(I)c1O
Potency [1]: 10.6 µM (active) | Potency [2]: inactive | Potency [3]: 4.22 µM (active) | Potency [4]: inactive | Potency [5]: inactive | Potency [6]: 2.37 µM (active) | Potency [7]: inactive | Potency [8]: inactive | Potency [9]: inactive | Potency [10]: inactive | outcome [11]: inactive | Potency [12]: inactive | outcome [13]: inactive | Potency [14]: inactive | Potency [15]: inactive | Potency [16]: inactive | Potency [17]: inactive | Potency [18]: inactive

CCCCCOC(=O)CCCC
Potency [1]: inactive | Potency [2]: inactive | Potency [3]: inactive | Potency [4]: inactive | Potency [5]: inactive | Potency [6]: inactive | Potency [8]: inactive | Potency [9]: inactive | Potency [10]: inactive | outcome [11]: inactive | Potency [12]: inactive | outcome [13]: inactive | Potency [14]: inactive | Potency [15]: inactive | Potency [16]: inactive | Potency [17]: inactive | Potency [18]: inactive | Potency [19]: inactive | Potency [20]: inactive

Oc1cccc2cc3cccc(O)c3c(O)c12
Potency [1]: inactive | Potency [2]: inactive | Potency [3]: inactive | Potency [4]: inactive | Potency [5]: inactive | Potency [7]: inactive | Potency [8]: inactive | Potency [9]: inactive | outcome [11]: inactive | Potency [12]: inactive | outcome [13]: inactive | Potency [14]: inactive | Potency [15]: inactive | Potency [16]: inactive | Potency [17]: inactive | Potency [18]: inactive | Potency [19]: inactive | Potency [20]: inactive

Cc1cccc2c1cc1ccc3cccc4ccc2c1c34
Potency [1]: 2.49 µM (active) | Potency [2]: inactive | Potency [3]: inactive | Potency [4]: inactive | Potency [5]: inactive | Potency [8]: inactive | Potency [9]: inactive | Potency [10]: inactive | outcome [11]: inactive | Potency [12]: inactive | outcome [13]: inactive | Potency [14]: inactive | Potency [15]: inactive | Potency [16]: inactive | Potency [17]: inactive | Potency [18]: inactive | Potency [19]: 5.01 µM [fluorescent] (active)

CC(=O)OCC(C)OC(C)=O (stereo not drawn)
Potency [1]: inactive | Potency [2]: inactive | Potency [3]: inactive | Potency [4]: inactive | Potency [5]: inactive | Potency [7]: inactive | Potency [8]: inactive | Potency [9]: inactive | Potency [10]: inactive | outcome [11]: inactive | Potency [12]: inactive | outcome [13]: inactive | Potency [14]: inactive | Potency [15]: inactive | Potency [16]: inactive | Potency [17]: inactive | Potency [18]: inactive

COc1ccc(-c2ccc3cc(C(=O)O)ccc3c2)cc1C12CC3CC(CC(C3)C1)C2
Potency [1]: 2.37 µM (active) | Potency [2]: inactive | Potency [3]: 3.76 µM (active) | Potency [4]: inactive | Potency [5]: inactive | Potency [7]: inactive | Potency [8]: inactive | Potency [9]: inactive | Potency [10]: inactive | outcome [11]: inactive | Potency [12]: inactive | outcome [13]: inactive | Potency [14]: inactive | Potency [15]: inactive | Potency [16]: inactive | Potency [17]: inactive | Potency [18]: inactive

Cc1nc(-c2ccc3c(c2)CCN(CCC2CCC(NC(=O)/C=C/c4ccc(F)cc4)CC2)CC3)no1 (stereo not drawn)
Potency [1]: 27.4 µM (active) | Potency [2]: 19.4 µM (active) | Potency [3]: inactive | Potency [5]: inactive | Potency [6]: inactive | Potency [7]: inactive | Potency [8]: inactive | Potency [9]: inactive | Potency [10]: inactive | outcome [11]: inactive | Potency [12]: inactive | outcome [13]: inactive | Potency [14]: inactive | Potency [15]: inactive | Potency [16]: inactive | Potency [18]: inactive | Potency [19]: 21.9 µM (active)

CCOc1ccc2nc3cc(N)ccc3c(N)c2c1
Potency [1]: 11.9 µM (active) | Potency [2]: inactive | Potency [4]: inactive | Potency [5]: inactive | Potency [6]: 2.66 µM (active) | Potency [7]: inactive | Potency [8]: inactive | Potency [10]: inactive | outcome [11]: inactive | outcome [13]: inactive | Potency [14]: inactive | Potency [15]: inactive | Potency [17]: inactive

CCCCCCCCCCCCCCCS(=O)(=O)Oc1ccccc1
Potency [1]: inactive | Potency [2]: inactive | Potency [3]: inactive | Potency [4]: inactive | Potency [7]: inactive | Potency [8]: inactive | Potency [9]: inactive | Potency [10]: inactive | outcome [11]: inactive | Potency [12]: inactive | outcome [13]: inactive | Potency [14]: inactive | Potency [15]: inactive | Potency [16]: inactive | Potency [17]: inactive | Potency [18]: inactive

COc1cccc2c1C(=O)c1c(O)c3c(c(O)c1C2=O)C[C@@](O)(C(=O)CO)C[C@@H]3O[C@H]1C[C@H](N)[C@H](O[C@@H]2CCCCO2)[C@H](C)O1
Potency [1]: 1.88 µM (active) | Potency [2]: 2.37 µM (active) | Potency [3]: 8.41 µM (active) | Potency [5]: inactive | Potency [6]: 0.699 µM (active) | Potency [9]: inactive | outcome [11]: inactive | Potency [12]: inactive | outcome [13]: inactive | Potency [16]: inactive | Potency [17]: inactive | Potency [18]: inactive

CN1CCN(CCC(=O)N2c3ccccc3Sc3ccc(C(F)(F)F)cc32)CC1
Potency [1]: inactive | Potency [2]: inactive | Potency [3]: inactive | Potency [4]: inactive | Potency [5]: inactive | Potency [7]: inactive | Potency [8]: inactive | Potency [9]: inactive | Potency [10]: inactive | outcome [11]: inactive | Potency [12]: inactive | outcome [13]: inactive | Potency [14]: inactive | Potency [15]: inactive | Potency [16]: inactive | Potency [17]: inactive | Potency [18]: inactive
